# Experimental data taken from the supplement of paper PMC6992640.
# Structures can show the parent of a compound that is named as a salt. ± gives the standard deviation of the averaged measurements.
# Legend:
# Assay in all cases: cell viability (% of vehicle); higher = less cytotoxic
# Conditions in all cases: 10 µM; 72 h
# [1] = tested on: HCI01 (cells of a triple-negative basal-like breast cancer xenograft)
# [2] = tested on: HCI03 (cells of an ER-positive luminal breast cancer xenograft)
# [3] = tested on: HCI09 (cells of a triple-negative luminal androgen receptor type breast cancer xenograft)
# [4] = tested on: HCI11 (cells of an ER-positive luminal breast cancer xenograft)
# [5] = tested on: HCI13 (cells of an ER-positive luminal breast cancer xenograft)
# [6] = tested on: HCI16 (cells of a triple-negative basal-like breast cancer xenograft)
# [7] = tested on: UCD52 (cells of a triple-negative basal-like breast cancer xenograft)
# [8] = tested on: WHIM2 (cells of a triple-negative basal-like breast cancer xenograft)
# [9] = tested on: WHIM30 (cells of a triple-negative basal-like breast cancer xenograft)
# 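Also: PDX cells carrying CMV promoter-driven luciferase, viability read as total photon flux per second by IVIS imaging following D-luciferin, vehicle control 0.1% DMSO.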
SMILES,cell viability [1],cell viability [2],cell viability [3],cell viability [4],cell viability [5],cell viability [6],cell viability [7],cell viability [8],cell viability [9]
Oc1c(Br)cc(Br)c2cccnc12 [Broxyquinoline],81.5 ± 50,89.1,25.5 ± 7.7,98.1,34.3 ± 4.1,122,72.8 ± 42,146 ± 60,98 ± 4.2
CC(Cn1cnc2c(N)ncnc21)OCP(=O)(O)O (stereo not given) [Tenofovir],89.1 ± 9.4,123,103 ± 15,106,112 ± 11,116,90.6 ± 6.9,99.3 ± 14,121.3 ± 1.2
O=c1[nH]c(=O)n(C2CCCO2)cc1F (stereo not given),158 ± 9.9,110,109 ± 5.2,112,89.2 ± 7.7,143,116 ± 20,130 ± 13,130 ± 0.83
CC(=O)O.CC(=O)O.CCC(C)CC(C)CCCCCCCCC(=O)NC1CC(O)C(NCCN)NC(=O)C2C(O)CCN2C(=O)C(C(O)CCN)NC(=O)C(C(O)C(O)c2ccc(O)cc2)NC(=O)C2CC(O)CN2C(=O)C(C(C)O)NC1=O (stereo not given) [Caspofungin Acetate],58.7 ± 28,115,84.5 ± 9.6,84.4,88 ± 5.7,115,71.4 ± 2.7,94.1 ± 40,119 ± 2.4
C=CC(=O)Nc1cccc(Nc2nc(Nc3ccc(N4CCN(C(C)=O)CC4)cc3OC)ncc2C(F)(F)F)c1,103 ± 4.6,99.9,63.8 ± 0.93,94,88.2 ± 3.4,73.3,64.7 ± 17,66.7 ± 2.6,99.6 ± 16
CC1C=CC=CC=CC=CC=CC=CC=CC(OC2OC(C)C(O)C(N)C2O)CC2OC(O)(CC(O)CC(O)C(O)CCC(O)CC(O)CC(=O)OC(C)C(C)C1O)CC(O)C2C(=O)O (stereo not given) [Amphotericin B],108 ± 19,116,105 ± 2.6,109,107 ± 18,107,82.2 ± 5.4,95.2 ± 23,127 ± 1.4
O=C(O)c1ccccc1 [Benzoic Acid],143 ± 20,95.6,109 ± 25,104,70.3 ± 10,124,110 ± 8,127 ± 7.8,111 ± 15
CN(C)C(=O)NC1CCC(CCN2CCN(c3cccc(Cl)c3Cl)CC2)CC1 (stereo not given) [Cariprazine],122 ± 28,72.1,43.9 ± 2.2,67.7,53.4 ± 11,89.7,38.5 ± 6,119 ± 8,118.6 ± 0.35
CCOc1cc(N)c(Cl)cc1C(=O)NCC1CN(Cc2ccc(F)cc2)CCO1.O=C(O)CC(O)(CC(=O)O)C(=O)O (stereo not given) [Mosapride Citrate],138 ± 14,110,83.1 ± 9.6,116,103 ± 23,118,106 ± 2.8,82.6 ± 16,136 ± 5.5
COc1c(N2CC3CCCNC3C2)c(F)cc2c(=O)c(C(=O)O)cn(C3CC3)c12.Cl (stereo not given) [Moxifloxacin HCl],132 ± 5.7,124,97.1 ± 3.3,120,113 ± 14,114,133 ± 11,92.3 ± 8.9,134 ± 16
Nc1ccc(C(=O)NCC(=O)[O-])cc1.[Na+] [Sodium 4-amiropparaty Hyalrate],107.1 ± 0.65,109,122 ± 35,110,112 ± 12,107,91.5 ± 8.8,95.4 ± 6,171 ± 21
CCCC(CCC)C(=O)[O-].[Na+] [Valproic acid sodium salt (Sodium valproate)],190 ± 54,154,92 ± 18,140,111 ± 14,159,158 ± 42,105 ± 18,192 ± 10
Cc1cn(C2CC(N=[N+]=[N-])C(CO)O2)c(=O)[nH]c1=O (stereo not given) [Zidovudine],104 ± 3.4,160,116 ± 1.2,101,124 ± 7.2,143,123 ± 16,98.22 ± 0.63,144 ± 7.7
OC(CCCN1CCCCC1)(c1ccccc1)c1ccccc1 [Diphenidol HCl],117 ± 19,139,107 ± 12,82.5,88.1 ± 2.6,118,101 ± 25,108 ± 9.6,113 ± 11
COc1cc(Nc2ncc3c(n2)-c2ccc(Cl)cc2C(c2c(F)cccc2OC)=NC3)ccc1C(=O)O [MLN8237 (Alisertib)],80 ± 15,118,106 ± 32,100,94.9 ± 14,87.9,64.6 ± 12,80.1 ± 8.5,156 ± 12
CCN(CC)CC(=O)Nc1c(C)cccc1C [Lidocaine],107 ± 5.8,94.4,105 ± 5.4,100,100 ± 3.6,93.9,90.9 ± 16,74.4 ± 18,122 ± 21
CCC1OC(=O)C(C)C(OC2CC(C)(OC)C(O)C(C)O2)C(C)C(OC2OC(C)CC(N(C)C)C2O)C(C)(O)CC(C)C2NC(COCCOC)OC(C2C)C1(C)O (stereo not given) [Dirithromycin],143 ± 72,117,89.5 ± 16,94,76.3 ± 11,103,81.8 ± 15,90.6 ± 12,92.4 ± 3.8
CO/N=C(\C(=O)N[C@@H]1C(=O)N2C(C(=O)O)=C(CSc3nc(=O)c(O)nn3C)CS[C@H]12)c1csc(N)n1 [Ceftriaxone Sodium Trihydrate],148 ± 45,111,98.6 ± 26,101,77.6 ± 1.9,125,106 ± 1.4,130 ± 13,109 ± 2.1
Cn1cnc([N+](=O)[O-])c1Sc1ncnc2nc[nH]c12 [Azathioprine],98.2 ± 32,119,106 ± 26,87,65 ± 8.7,151,129 ± 18,71.1 ± 10,110 ± 8.8
O=CC(O)C(O)C(O)CO (stereo not given) [Xylose],70.5 ± 35,96.1,91.8 ± 13,90.9,104 ± 18,108,83 ± 1.1,94.5 ± 4.8,129 ± 0.16
